The values below come from PubChem BioAssay (NCI).

This is part of a sample that, as a whole, favours compounds with a hit. Of some 79,000 tested, about 15% had one in any assay. Values without a mark were called inactive. Active and inactive are the calls of the source. Cut-off read from the data, not from the text of the source: active = growth inhibition above about 70%; inactive = the rest.

The assay in a line: NCI Yeast Anticancer Drug Screen. Data for the CLN2oe strain (AID 163).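 Note: 0% = growth of vehicle-only control cultures.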 Particulars: S. cerevisiae CLN2oe strain, stronger effect = higher value. Here is the method: Growth inhibition of yeast strains with defined genetic alterations is measured as a screen for potential anti-cancer activity. Selected strains with alterations in DNA damage repair or cell cycle control were exposed to compounds and growth inhibition was measured relative to vehicle treated controls. The strain used in this assay is CLN2oe

As to `Cc1cc(CO)c(O)c(CNCc2cc(C)cc(CO)c2O)c1`, the growth inhibition is, setting by setting: (at 1.2 µM) -10%; (at 3.7 µM) -24%; (at 11.0 µM) -25%; (at 33.0 µM) -14%; (at 100.0 µM) 98% (active).

Consider `CCCCCCCCCC/C=C\C(=O)O`, for which the growth inhibition (at 1.2 µM) is 15%; the growth inhibition (at 3.7 µM) is 25%; the growth inhibition (at 11.0 µM) is 7%; the growth inhibition (at 33.0 µM) was -20%; the growth inhibition (at 100.0 µM) is 97% (active).

As to `O=C(O)CNc1ccc(Cl)c(Cl)c1`, the growth inhibition reads like this: (at 1.2 µM) -4%; (at 3.7 µM) -1%; (at 11.0 µM) 0%; (at 33.0 µM) 58%; (at 100.0 µM) 98% (active).

In the case of `CC(=O)OCc1ccc(O)c(C=O)c1`, the growth inhibition (at 1.2 µM) is -5%; the growth inhibition (at 3.7 µM) was 1%; the growth inhibition (at 11.0 µM) is 11%; the growth inhibition (at 33.0 µM) was -12%; the growth inhibition (at 100.0 µM) is -2%.

As for `c1ccc2c(c1)sc1nc3ccncc3nc12`, the growth inhibition (at 1.2 µM) was 2%; the growth inhibition (at 3.7 µM) was 5%; the growth inhibition (at 11.0 µM) was 4%; the growth inhibition (at 33.0 µM) is 4%; the growth inhibition (at 100.0 µM) is 7%.

Turning to `Cc1nn(-c2cc(Cl)ccc2[N+](=O)[O-])c(C)c1Cl`, the growth inhibition is, setting by setting: (at 1.2 µM) 1%; (at 3.7 µM) 2%; (at 11.0 µM) -2%; (at 33.0 µM) 4%; (at 100.0 µM) 5%.

In the case of `CCN(CC)C(=S)N/N=C(/C)c1cccc(/C(C)=N\NC(=S)N(CC)CC)n1`, the growth inhibition by setting is: (at 1.2 µM) 17%; (at 3.7 µM) 16%; (at 11.0 µM) 31%; (at 33.0 µM) 48%; (at 100.0 µM) 91% (active).

With `Cc1cc2c(cc1C(=O)CCC(=O)O)CC1(C2)Cc2cc(C)c(C(=O)CCC(=O)O)cc2C1`, the growth inhibition (at 1.2 µM) was -5%; the growth inhibition (at 3.7 µM) is 2%; the growth inhibition (at 11.0 µM) was 14%; the growth inhibition (at 33.0 µM) is 27%; the growth inhibition (at 100.0 µM) was 41%.
